PubChem BioAssay (EPA / NIEHS)
The source made the active and inactive calls. The calls were made as follows: active = hit-call score of the fitted dose curve at least 0.9, where 1 is the maximum; inactive = score below 0.9.

Experiment: ATG_GATA_CIS: Attagene CIS-FACTORIAL HepG2 Assay for human GATA Binding Protein (AID 2282944)
Details: HepG2 GATA cis-element reporter, Attagene multiplex mRNA; actives raise or lower the signal
How it was run: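 HepG2 cells transiently transfected with multiplexed cis-element reporter units measure endogenous GATA activity; after 24 h compound exposure, reporter mRNA quantified by RT-PCR and capillary electrophoresis. Changes fitted in both directions vs DMSO.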

outcome, inactive:
C=CC(C)(C)C, CCCCCCCCCCCCCOP(=O)(O)O, CC(C)=CCC[C@H](C)CCO, NC(=O)OCC(COC(N)=O)c1ccccc1, CCCCC(CC)COCC1CO1 (stereo not given), CC(=O)OCC(=O)[C@@]12N=C(C)O[C@@H]1C[C@H]1[C@@H]3CCC4=CC(=O)C=C[C@]4(C)[C@H]3[C@@H](O)C[C@@]12C, CC=CC(=O)N(CC)c1ccccc1C, CN1C(=O)N(C)C(O)C1O (stereo not given), COc1ccc2nc(N)sc2c1, CCOCC(=O)O, Nc1ncn([C@@H]2O[C@H](CO)[C@@H](O)[C@H]2O)c(=O)n1, OC1CCCC1, O=c1c2ccccc2oc2ccccc12, Cc1ccc(C(C)c2ccc(C)c(C)c2)cc1C, CC(C)CCCC(C)CC=O (stereo not given), CC(=O)NS(=O)(=O)c1ccc(N)cc1, CCCCCCCC/C=C\CCCCCCCC(=O)OCCO, O=C1c2ccccc2C(=O)C1c1nc2ccccc2c(Br)c1O, C[C@]12CCC(=O)C=C1CC[C@@H]1[C@@H]2C(=O)C[C@@]2(C)[C@H]1CC[C@]2(O)C(=O)CO, CCN(CC#N)c1cccc(C)c1, CC1(C)S[C@@H]2[C@H](NC(=O)COc3ccccc3)C(=O)N2[C@H]1C(=O)O, COc1c2ccoc2cc2oc(=O)ccc12, O=c1[nH]nc(-c2ccc([N+](=O)[O-])o2)o1, C=C[Si](OC(C)=O)(OC(C)=O)OC(C)=O, COc1cc(NC(=O)CC(C)=O)c(OC)cc1Cl, O=C(O)CCCC[C@@H]1SC[C@@H]2NC(=O)N[C@@H]21, CCCNC(=O)NS(=O)(=O)c1ccc(Cl)cc1, C=C(C)C(=O)OCCOc1ccccc1, CC(C)(C)C(=O)CCc1ccc(Cl)cc1, COC(=O)/C=C\C(=O)O, [Cl][Nd]([Cl])[Cl], NCCCN1CCN(CCCN)CC1, CCCCC(CC)COC(=O)c1ccccc1O (stereo not given), COc1ccc(C(Cl)=C(c2ccc(OC)cc2)c2ccc(OC)cc2)cc1, CCCOC(=O)CCCCC(=O)OCCC, CCOC(=O)N1CCC(=C2c3ccc(Cl)cc3CCc3cccnc32)CC1, c1ccc(-c2ccccn2)nc1, CNC(=S)N(C)C, C[C@]12C=CC(=O)C=C1CC[C@@H]1[C@@H]2[C@@H](O)C[C@@]2(C)[C@H]1CC[C@]2(O)C(=O)CO, Cc1ccc(C(C)(C)C)cc1

Experiment: ATG_GLI_CIS: Attagene CIS-FACTORIAL HepG2 Assay for human Zinc Finger Protein GLI1 (AID 2282945)
Details: HepG2, Attagene cis-factorial reporter mRNA, GLI element; actives raise or lower the signal
How it was run: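 Transiently transfected HepG2 cells report endogenous transcription factor activity via cis-element-driven reporter units. After 24 h compound exposure, reporter mRNA was measured by RT-PCR with capillary electrophoresis; bidirectional fitting against DMSO baseline.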

outcome, inactive:
C=CC(C)(C)C, CCCCCCCCCCCCCOP(=O)(O)O, CC(C)=CCC[C@H](C)CCO, NC(=O)OCC(COC(N)=O)c1ccccc1, CCCCC(CC)COCC1CO1 (stereo not given), CC(=O)OCC(=O)[C@@]12N=C(C)O[C@@H]1C[C@H]1[C@@H]3CCC4=CC(=O)C=C[C@]4(C)[C@H]3[C@@H](O)C[C@@]12C, CC=CC(=O)N(CC)c1ccccc1C, CN1C(=O)N(C)C(O)C1O (stereo not given), COc1ccc2nc(N)sc2c1, CCOCC(=O)O, Nc1ncn([C@@H]2O[C@H](CO)[C@@H](O)[C@H]2O)c(=O)n1, OC1CCCC1, O=c1c2ccccc2oc2ccccc12, CC(C)CCCC(C)CC=O (stereo not given), CC(=O)NS(=O)(=O)c1ccc(N)cc1, CCCCCCCC/C=C\CCCCCCCC(=O)OCCO, O=C1c2ccccc2C(=O)C1c1nc2ccccc2c(Br)c1O, C[C@]12CCC(=O)C=C1CC[C@@H]1[C@@H]2C(=O)C[C@@]2(C)[C@H]1CC[C@]2(O)C(=O)CO, CCN(CC#N)c1cccc(C)c1, CC1(C)S[C@@H]2[C@H](NC(=O)COc3ccccc3)C(=O)N2[C@H]1C(=O)O, COc1c2ccoc2cc2oc(=O)ccc12, O=c1[nH]nc(-c2ccc([N+](=O)[O-])o2)o1, C=C[Si](OC(C)=O)(OC(C)=O)OC(C)=O, COc1cc(NC(=O)CC(C)=O)c(OC)cc1Cl, O=C(O)CCCC[C@@H]1SC[C@@H]2NC(=O)N[C@@H]21, CCCNC(=O)NS(=O)(=O)c1ccc(Cl)cc1, C=C(C)C(=O)OCCOc1ccccc1, CC(C)(C)C(=O)CCc1ccc(Cl)cc1, COC(=O)/C=C\C(=O)O, [Cl][Nd]([Cl])[Cl], NCCCN1CCN(CCCN)CC1, CCCCC(CC)COC(=O)c1ccccc1O (stereo not given), COc1ccc(C(Cl)=C(c2ccc(OC)cc2)c2ccc(OC)cc2)cc1, CCCOC(=O)CCCCC(=O)OCCC, CCOC(=O)N1CCC(=C2c3ccc(Cl)cc3CCc3cccnc32)CC1, c1ccc(-c2ccccn2)nc1, CNC(=S)N(C)C, C[C@]12C=CC(=O)C=C1CC[C@@H]1[C@@H]2[C@@H](O)C[C@@]2(C)[C@H]1CC[C@]2(O)C(=O)CO, Cc1ccc(C(C)(C)C)cc1

AC50, active:
Cc1ccc(C(C)c2ccc(C)c(C)c2)cc1C 146 µM
